GDH-TPI counter – GDH-TPI coupling enzyme inhibitors, primary screen, artefact control for M. tuberculosis FBA inhibitor project, biochemical, absorbance, full deck | AID 588335, 2011 | 360,000 tested, 1.2% active | GDH-TPI coupled enzyme counterscreen, NADH absorbance | inhibition, % at 4.8 µM; in the data active means inhibition above about 30%;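 further: 0% = DMSO wells and 100% = wells lacking the enzyme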
Rv3671c inh – Rv3671c serine protease inhibitors, primary screen, biochemical, fluorescence polarization, M. tuberculosis H37Rv | 320,000 tested, 0.048% active | inhibition, % at 5.96 µM | P9WHR9; in the data active means inhibition above about 38%;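 further: extracellular domain of Rv3671c used as enzyme; 0% = enzyme with DMSO and 100% = no enzyme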
FBA Mtb inh – Mtb FBA enzyme inhibitors, primary screen, biochemical, fluorescence, strain H37Rv; Fructose-bisphosphate aldolase (Mycobacterium tuberculosis (strain ATCC 25618 / H37Rv)), …; purified M. tuberculosis FBA, fluorescence read-out; inhibition, % at 1 µM; 360,000 tested, 2.3% active; in the data active means inhibition above about 27%;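 further: 0% = vehicle and 100% = reference inhibitor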
RecA intein inh – Mtb RecA intein splicing inhibitors, primary screen, biochemical, fluorescence, HTS | Protein RecA (Mycobacterium tuberculosis (strain ATCC 25618 / H37Rv)), P9WHJ3 | cell-free RecA intein splicing | inhibition, % (test concentration not listed) | 290,000 tested, 0.75% active; in the data active means inhibition above about 30%;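 further: 0% = vehicle wells and 100% = reference inhibitor control wells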
Target sequence (P9WHJ3 whole entry, looked up): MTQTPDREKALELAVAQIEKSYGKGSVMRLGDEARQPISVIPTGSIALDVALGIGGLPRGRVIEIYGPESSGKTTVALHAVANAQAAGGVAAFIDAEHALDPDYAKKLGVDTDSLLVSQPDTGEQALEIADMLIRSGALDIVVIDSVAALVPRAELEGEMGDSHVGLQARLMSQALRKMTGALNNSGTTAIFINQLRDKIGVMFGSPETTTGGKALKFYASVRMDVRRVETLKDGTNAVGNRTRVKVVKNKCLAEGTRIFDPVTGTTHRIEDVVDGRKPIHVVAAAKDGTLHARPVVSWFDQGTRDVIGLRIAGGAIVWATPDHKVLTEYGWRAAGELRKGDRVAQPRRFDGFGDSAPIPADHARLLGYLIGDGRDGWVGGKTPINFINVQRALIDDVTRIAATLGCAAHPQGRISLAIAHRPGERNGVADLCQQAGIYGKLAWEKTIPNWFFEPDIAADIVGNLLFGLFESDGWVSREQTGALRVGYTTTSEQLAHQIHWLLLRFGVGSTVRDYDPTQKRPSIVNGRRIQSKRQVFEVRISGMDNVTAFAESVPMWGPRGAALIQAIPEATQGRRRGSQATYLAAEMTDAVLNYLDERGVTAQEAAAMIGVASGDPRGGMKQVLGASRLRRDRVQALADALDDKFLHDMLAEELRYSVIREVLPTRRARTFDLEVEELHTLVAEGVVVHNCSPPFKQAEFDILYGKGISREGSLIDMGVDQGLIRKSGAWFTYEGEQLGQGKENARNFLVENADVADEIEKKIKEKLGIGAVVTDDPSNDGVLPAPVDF
Mtb UGM inh – M. tuberculosis UGM enzyme inhibitors, primary screen, biochemical, fluorescence polarization, single point. inhibition, % at 10 µM. purified UGM, fluorescence polarization probe displacement. 320,000 tested, 0.06% active; in the data active means inhibition above about 10%, passing the limit was not always enough
Mtb betalactam – beta-lactam sensitization of Mtb H37Rv, H37Rv | M. tuberculosis H37Rv growth with meropenem, percent inhibition | inhibition, % at 25 µM | 330,000 tested, 0.27% active | AID 434955, 2010;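 further: growth measured after seven days incubation then overnight dye step; 0% = bacteria only wells and 100% = bacteria with antibiotic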
GFP chromophore – counter-screen: blocks GFP chromophore formation, dose response, counter-screen, biochemical, fluorescence, homogeneous. shares compounds with RecA intein inh. EC50, µM. 2,100 tested, 83% active. cell-free GFP chromophore formation
* marks the source's active call; other numbers are inactive results; x = no result shown. Shown are actives, neighbours in structure and some others; about 4% of the full set was active somewhere. Unless noted, how the calls were made is not given here.

SMILES | GDH-TPI counter | Rv3671c inh | FBA Mtb inh | RecA intein inh | Mtb UGM inh | Mtb betalactam | GFP chromophore
CC1(C)CCC[C@@]2(C)CC=C(C(=O)O)[C@@H]3C[C@]312 | 2 | 1 | 4 | 1 | 1 | -3 | x
O=C(CCl)Oc1ccc2occ(C(=O)c3cccs3)c2c1 | 3 | -10 | -5 | 32* | 2 | -13 | 25*
Cc1nn(-c2ccccc2)c2c1C(c1ccccc1)C(C#N)=C(N)O2 (stereo unspecified) | 6 | -130 | 2 | 54* | 0 | 8 | 29*
C[C@@H]1CCCCO[C@H](CN(C)C(=O)C2CCCCC2)[C@@H](C)CN([C@H](C)CO)C(=O)c2cc(N(C)C)ccc2O1 | 3 | x | -3 | x | x | x | x
COCCNc1nnnc2c1sc1nc(N3CCOCC3)c3c(c12)CC(C)(C)OC3 | 8 | -5 | 1 | 0 | 1 | -3 | x
COc1ccc(CNc2nc3ccccc3n2C)c(OC)c1 | -2 | 4 | -4 | 0 | 4 | 20 | x
Cc1cccc(CCNC(=O)C2CC(O)CN2C(=O)Nc2ccccc2)c1 (stereo unspecified) | 11 | x | 2 | x | x | x | x
CC(=O)Oc1c(Br)cc(N(C(C)=O)S(=O)(=O)c2ccccc2)c2ccccc12 | 17 | -59 | 1 | 37* | 1 | -1 | 5.3*
O=C(Cc1cc(=O)[nH][nH]1)N/N=C/c1c(Cl)cccc1Cl | 4 | -61 | -2 | 70* | 2 | 7 | 12*
CCS(=O)(=O)Nc1ccc(C2=NN(C(=O)c3ccco3)C(c3ccco3)C2)cc1 (stereo unspecified) | 24 | -2 | 1 | 3 | x | 40 | x
Cc1cc(C(=O)N2CCC2(C)C(=O)NCCC#N)nn1C (stereo unspecified) | 1 | x | 0 | x | x | x | x
Cc1ccccc1-n1c(=O)n(Cc2ccco2)c(=O)c2[nH]cnc21 | 4 | -1 | 1 | 1 | -1 | -5 | x
O=C1C(Br)=Cc2cccc3cccc1c23 | 9 | 1 | -2 | 70* | -1 | 98 | 36*
N#CC(C#N)=C(C#N)c1ccc(Nc2ccccc2)cc1 | 8 | -2 | 1 | 52* | 0 | 11 | 4.6*
CS(=O)(=O)c1ncc(Cl)c(C(=O)Nc2ccc(OC(F)F)cc2)n1 | -1 | -1 | -6 | 79* | -1 | 100 | 11*
O=C(Cc1cc(=O)[nH][nH]1)N/N=C/c1ccccc1Cl | x | -40 | x | 74* | -3 | 2 | 7.7*
O=C(Nc1ccn(CCCN2CCN(c3ccccn3)CC2)c(=O)n1)OCc1ccccc1 | -6 | x | 1 | x | x | x | x
COc1cc(CNC(=O)Nc2cccn3nc(COCCO)nc23)cc(OC)c1OC | 0 | x | 0 | x | x | x | x
O=C(c1cccc(Cl)c1)C1CCCN(C(=O)c2ccc3c(c2)OCO3)C1 (stereo unspecified) | -3 | -9 | -1 | -8 | 1 | -5 | x
CCN(CCn1cccn1)C(=O)c1cc(COc2cc(C)ccc2C)on1 | 2 | x | 1 | 4 | 5 | 4 | x
CCCCN(C)C(=O)c1cc2c(s1)-c1ccccc1S(=O)(=O)C2 | 12 | 6 | 6 | -2 | -2 | -7 | x
CCOc1cc(C(c2c(C)[nH][nH]c2=O)c2c(C)[nH][nH]c2=O)ccc1OC(=O)c1cccc([N+](=O)[O-])c1 | 1 | -13 | -3 | 92* | 1 | 21 | 0.44*
Cc1cc(Nc2ccccc2)c2c([N+](=O)[O-])ccc(C)c2n1 | 7 | -6 | -5 | 71* | 2 | 96 | 12*
CC1=NN(c2ccc(C)cc2C)C(=O)C1C(c1cccc(O)c1)C1C(=O)N(c2ccc(C)cc2C)N=C1C (stereo unspecified) | 1 | -171 | -2 | 97* | 1 | -2 | 1.4*
Cc1cccc(CN2CCN(C3CN(CCc4ccccc4)S(=O)(=O)C3)CC2)c1 (stereo unspecified) | x | x | 2 | x | x | x | x
SMILES | GDH-TPI counter | Rv3671c inh | FBA Mtb inh | RecA intein inh | Mtb UGM inh | Mtb betalactam | GFP chromophore
CCN1CCN(c2c(Cl)cccc2NC(=O)c2ccc3c(c2)OCCO3)CC1 | -2 | 1 | 0 | 31* | 2 | -7 | >38
N=c1n(Cc2ccccc2)c2ccccc2n1CC(O)COc1ccc(Cl)cc1Cl (stereo unspecified) | -2 | x | -7 | 32* | x | x | >38
Cc1ccc(-n2nc3c(c2NC(=O)C(C)C)CS(=O)(=O)C3)c(C)c1 | -3 | -11 | 0 | 0 | 1 | -3 | x
Oc1ccc(O)c2c1C1c3ccccc3C2c2ccccc21 | x | 8 | x | 44* | 1 | -1 | 10*
C[C@H]1CN([C@@H](C)CO)C(=O)CCCn2nncc2CO[C@@H]1CN(C)S(=O)(=O)c1ccc(-c2ccccc2)cc1 | -7 | x | -4 | x | x | x | x
C/C(=C\c1ccco1)C1C(C#N)=C(N)Oc2n[nH]c(-c3ccccc3)c21 (stereo unspecified) | 4 | 3 | 0 | 77* | 0 | -1 | 18*
COc1cc(/C=N/n2c(-c3ccccc3)n[nH]c2=S)ccc1O | 15 | 12 | -4 | -1 | -3 | -2 | x
Cc1ccc(-c2[nH]nc3c2C(c2cccnc2)C(C#N)=C(N)O3)cc1 (stereo unspecified) | 7 | -4 | -1 | 69* | 1 | -9 | 13*
C/C(CC(=O)N1CCN(C=O)CC1)=N\NC(=O)c1cccc([N+](=O)[O-])c1 | -3 | 3 | 4 | 71* | 0 | 3 | 33*
O=C(O/N=C\c1ccc(N2CCCCC2)c([N+](=O)[O-])c1)c1cccc(Cl)c1 | 17 | -4 | 0 | 0 | 1 | 72 | x
COC(=O)C1CN(C#N)N(c2ccc(Cl)cc2)C12c1ccccc1-c1ccccc12 (stereo unspecified) | 5 | 2 | -1 | 44* | -2 | 75 | 9.8*
CS(=O)(=O)c1ccc(C(=O)OCC(=O)NC23CC4CC(CC(C4)C2)C3)cc1[N+](=O)[O-] | -2 | -79 | -6 | 32* | 2 | -1 | >38
C/C(CC(=O)Nc1cccnc1)=N\NC(=O)c1ccc([N+](=O)[O-])c(Cl)c1 | 11 | -14 | 2 | 61* | 0 | -1 | 35*
CCOC(=O)c1sc(N(Cc2ccccc2)C(=O)CCl)nc1C | -1 | 3 | 3 | 88* | 2 | 0 | 3.1*
COc1cc(C=C2C(=O)c3ccccc3C2=O)ccc1O | 21 | -3 | -7 | 46* | 4 | -1 | >38
O=C1C=C(Nc2ccccc2O)c2ccccc2C1=O | 10 | -112 | -4 | 95* | 3 | 98 | >38
